Results: PubChem BioAssay

Assay: probe aNOTCH2 binding on compound microarray – biochemical, small-molecule microarray, 635/667 nm fluorescence, primary screen (AID 1121);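 further: score merges feature fluorescence read at 667 nm with its signal to noise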
Settings: higher = more signal

| Structure (SMILES) | composite z-score |
| --- | --- |
| COC(=O)[C@@]1(Cc2ccccc2N=[N+]=[N-])N=C(c2ccc(OCCCO)cc2)O[C@H]1c1ccccc1CN=[N+]=[N-] | 0.0341 |
| O=C(NCc1ccccc1)c1ccc(Br)cc1[N+](=O)[O-] | -0.0488 |
| C=C(COC)/C(=C/C[C@H](OC(C)=O)c1ccc(OCCO)cc1)c1cnc2ccccc2c1 | -0.108 |
| COc1cc2c(cc1OC)CN(C(=O)[C@H]1[C@@H]3C(=O)O[C@@H](c4ccccc4)[C@@H](c4ccccc4)N3[C@@H](c3ccccc3OCCO)[C@]13C(=O)Nc1ccc(C#CC4(O)CCCCCC4)cc13)CC2 | -0.0211 |
| COCCOC(=O)N1C(=O)[C@@]2(c3cc(C#CCCO)ccc31)[C@H](c1ccc(O)cc1)N1[C@H](c3ccccc3)[C@H](c3ccccc3)OC(=O)[C@H]1[C@@H]2C(=O)Nc1nc2ccccc2s1 | -0.0649 |
| CC[C@H]1C2=C3C(CC[C@H]4C(OC)OC[C@](C)([C@@H]34)N(C(=O)OC(C)(C)C)C2)C(CO)C1CO (stereo not given in full) | 0.437 |
| CN(C)C(=O)[C@@]1(Cc2ccccc2N=[N+]=[N-])N=C(c2ccc(OCCCO)cc2)O[C@H]1c1ccccc1CN=[N+]=[N-] | 0.215 |
| CC(C)[C@H]1NC(=O)[C@@]23C(=O)N[C@@H](Cc4ccccc4)C2[C@H](C)[C@@]2(C)O[C@H]2C3/C=C/C/C=C\CNC(=O)[C@H](C)NC1=O (stereo not given in full) | -0.218 |
| O=C1c2ccccc2[C@](Cc2ccccc2I)(C(=O)NCc2ccccc2)[C@H](c2ccc(CO)cc2)N1Cc1ccccc1C(F)(F)F | -0.11 |
| O=C1c2ccccc2[C@](Cc2ccccc2I)(C(=O)NCC(F)(F)F)[C@H](c2ccc(CO)cc2)N1Cc1ccccc1C(F)(F)F | -0.175 |
